Source: PubChem BioAssay
Sampled rows, rich in hits. Any-hit rate of the full collection: about 11%.
Pf growth 48h – P. falciparum growth inhibition at 48 hours (one generation) | 5.9% of 310,000 active | P. falciparum luciferase growth in erythrocytes, 48 h | Potency, µM (titrated, usually from 28.7 µM), without a hit: at the top dose activity change, negative = inhibition, most hits filed as inhibitors; note: % is set by controls: 0 for no effect and ±100 for the full control effect
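Luminescence readout; reporter = integrated firefly luciferase in P. falciparum. RBC culture at 2% hematocrit, 0.1% parasitemia final, 37 C/5% CO2; decreased signal taken as growth inhibition.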
Vaccinia mCherry – vaccinia inhibition (mCherry reporter) | AID 720579 | Vaccinia virus mCherry reporter infection, fluorescence | 0.63% of 310,000 active | Potency, µM (highest dose often 36.5 µM), for the others: at the top dose activity change, negative = inhibition, usual class: inhibitors; calls by dose curve; tested in A549 cells; note: % is set by controls: 0 for no effect and ±100 for the full control effect; nearly all actives have a fitted effect of over 35% in size
Pf growth 96h – P. falciparum growth inhibition at 96 hours; P. falciparum luciferase reporter growth, 96 h; Potency, µM (series often up to 28.7 µM), for inactives: at the top dose activity change, negative = inhibition, actives largely listed as inhibitors; 6.9% of 320,000 active; AID 504834; note: % is set by controls: 0 for no effect and ±100 for the full control effect
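P. falciparum expressing integrated firefly luciferase, in erythrocytes at 2% hematocrit, 0.05% parasitemia, incubated with compounds 96 h at 37 C, 5% CO2. Growth inhibition read as loss of luminescence; two-generation exposure targets delayed-death apicoplast inhibitors.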
NS1 function inh – inhibitors of influenza NS1 protein function | 0.4% of 270,000 active | Potency, µM (titrated, usually from 46.1 µM), inactives show at the highest dose activity, positive = more growth | AID 2326; calls by dose curve; note: actives are rising curves; nearly all actives have a fitted effect of over 50% in size
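S. cerevisiae expressing influenza A NS1, grown in glucose, washed, then diluted 1:100 into pH 6.0 -URA galactose medium with 23 nl compound. Growth recovery read as OD600; NS1-free strain serves as control.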
HCV inh – HCV inhibition. Potency, µM (series often up to 41.8 µM), for the others: at the top dose activity change, negative = inhibition, most hits filed as inhibitors. 3.4% of 340,000 active. AID 651820. Huh7.5.1 HCVcc-Cre infection, luciferase reporter, 44 h; note: % is set by controls: 0 for no effect and ±100 for the full control effect
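Seed cells (1,000/well) for 4 h; treat with compound and infect with HCVcc-Cre, moi about 0.5. Incubate 44 h, then detect luciferase activity.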
Vaccinia Venus – vaccinia inhibition (Venus reporter) | Vaccinia virus Venus reporter expression, fluorescence | Potency, µM (highest dose often 36.5 µM), inactives show at the highest dose activity change, negative = inhibition, most hits filed as inhibitors | 0.46% of 330,000 active; calls by dose curve; tested in A549 cells; note: % is set by controls: 0 for no effect and ±100 for the full control effect; nearly all actives have a fitted effect of over 30% in size
* marks the source's active call; other numbers are inactive results; i = inactive; ? = inconclusive; · = no result shown; ! = not active in a repeat; [ ] = another dose, or the depositor's remark. Unless noted, calls come from the whole dose curve; as a rule, active = well fitted inhibition curve with a large enough effect; inconclusive = small, poorly fitted or top-dose-only effect, or another doubt; inactive = no such curve, though single readings can be large or run the other way. Potency is the fitted concentration of half-maximal effect.

SMILES	Pf growth 48h	Vaccinia mCherry	Pf growth 96h	NS1 function inh	HCV inh	Vaccinia Venus
O=C1CC(c2ccc(Br)cc2)c2c(ccc3ccccc23)N1 (stereo not given)	·	-24%	·	·	·	-12%
Cc1cc(C)cc(OCC(=O)Nc2ccc(-n3cnnn3)cc2)c1	-20%	·	10%	·	?	·
CCOC(=O)C[n+]1c(C)csc1C	-1%	-12%	-13%	0%	0%	0%
O=c1[nH]c2ccccc2n1C1CCN(C(c2cccc3ccccc23)c2nnnn2Cc2ccccc2)CC1 (stereo not given)	·	-6%	·	·	·	-26%
O=C(NCCc1csc(-c2cccnc2)n1)c1ccccc1	?	-15%	?	10%	4%	3%
CCCCC(=O)NC(c1ccc(C(C)C)cc1)c1ccc2cccnc2c1O (stereo not given)	1.7µM*	·	17%	-107%	2.8µM*	·
CCCCCC(=O)Nc1nc(C)c(-c2csc(Nc3ccccc3OC)n2)s1	?	?	2.9µM*	?	0%	-24%
COc1cc(NC(=O)NCc2ccco2)ccc1-c1ccc(NC(=O)NCc2ccco2)cc1OC	·	?	·	·	11µM*	-21%
CN(CCOc1ccc(Cl)cc1)C(=O)c1cccc(S(=O)(=O)N2CCN(Cc3ccccc3)CC2)c1	·	·	·	·	2.5µM*	·
Cc1ccc(CNCCCSc2nc(C)cc(C)n2)cc1	8%	·	-16%	-5%	?	·
CCOc1ccc(Br)cc1/C=N/O	13%	-17%	12%	-86%	8.9µM*	-12%
Cc1cc(Cl)c2oc(C(=O)NC3CCC(O)CC3)c(C)c2c1 (stereo not given)	36%	·	0%	-8%	14µM*	·
CCOc1ccc(CCN2C(=O)C(=O)N([C@@H](Cc3ccc(O)cc3)CN3CCC[C@H]3CN3C(=O)C(=O)NC[C@@H]3Cc3ccc(O)cc3)C[C@@H]2Cc2ccccc2)cc1	·	-10%	·	·	·	-8%
COc1cc(C=O)ccc1OCC(=O)N1CCCC1	3%	-10%	9.3µM*	3%	13%	-2%
CC(C)c1ccc(C(=O)Nc2cc(-c3ccccc3F)nn2-c2ccccc2)cc1	·	-22%	·	·	·	-11%
O=C(c1ccc(-c2ccccc2)c(F)c1)C1CCCN(CCO)C1 (stereo not given)	?	-6%	12%	2%	11µM*	-8%
CC(C#N)Sc1ccc(S(=O)(=O)N(C)C2CCCCC2)cn1 (stereo not given)	1%	·	-10%	·	7%	·
Cc1ccc(C(=O)C[n+]2ccc(Cc3ccccc3)cc2)cc1	?	-14%	8.3µM*	·	?	-7%
Cc1cccc(C)c1OCCCCn1c(C2CC(=O)N(c3ccc(F)cc3)C2)nc2ccccc21 (stereo not given)	·	-15%	·	·	·	-25%
COC(=O)C1=C(N)N(c2ccccc2F)C2=C(C(=O)CC(C)(C)C2)C1c1ccc(OC)c(OC)c1 (stereo not given)	0%	2%	?	-37%	-9%	-19%
O=C(OCCCN=C1NS(=O)(=O)c2ccccc21)c1ccccc1	-2%	-18%	2%	3%	2%	-7%
Cc1ccc(-n2c(C)cc(C(=S)N3CCOCC3)c2C)cc1C	?	-14%	10µM*	10%	?	-18%
CCC(=O)c1ccc(O)cc1	5%	i	15µM*!	-12%	3%[8.37 µM]	-10%
CC1=C(C(=O)OCc2ccccc2)C(c2ccc(Br)cc2)NC(=O)N1CCCC(=O)O (stereo not given)	10%	i	45%	4%	13%	-4%
CCOC(=O)CCSc1nc(C)c2cc(C)ccc2n1	·	i	138%	-79%	?	-5%
SMILES	Pf growth 48h	Vaccinia mCherry	Pf growth 96h	NS1 function inh	HCV inh	Vaccinia Venus
CCOc1cc(C(=O)Nc2ccc(C)cc2C)ccc1OCC(=O)N1CCCCC1	?	-5%	?	6%	-19%	-8%
CC1C(=O)N2CCCc3cc(NC(=O)C(=O)NCc4ccc5c(c4)OCO5)cc1c32 (stereo not given)	8.3µM*	-3%	7.4µM*	·	?	-15%
Cc1cccc(NC(=S)N/N=C/c2c[nH]c3ccccc23)c1	?	?	44%	2%	10µM*	?
CCOc1ccc2nc(NC(=O)CSC3=NCCS3)sc2c1	?	·	·	-4%	8.9µM*	?
CC1(C)CC(=O)C/C(=N\NC(=O)C2C3CCCCC32)C1 (stereo not given)	10%	-7%	-18%	3%	16%	-2%
COC(=O)c1ccc(CNC(=O)c2cc(S(=O)(=O)NCc3ccccc3)ccc2C)cc1	·	?	·	·	·	-19%
Cc1ccnc(-n2c(-c3ccco3)nc3ccccc3c2=O)c1	6%	i	30%	5%	-5%	-5%
CC(C)(C)Sc1ccc2nc3c(n2c1)CCCC3	12µM*	-20%	?	-15%	?	?
COc1ccc(-c2nc(CCl)cs2)cc1	47%	·	107%	·	-4%	·
O=C(NC(Cc1ccccc1)C(=O)O)/C(=C\c1ccc(Cl)cc1)NC(=O)c1ccccc1 (stereo not given)	2%	-5%	0%	5%	17%	11%
COc1ccccc1CNS(=O)(=O)c1ccc(S(=O)(=O)NC2CC2)cc1	4%	-5%	?	-17%	3%	-5%
Cc1c(NC(=O)C(=O)/C=C(\O)c2ccc(Cl)cc2)c(=O)n(-c2ccccc2)n1C	7%	-17%	21%	15%	12%	-10%
O=C(COc1ccccc1[N+](=O)[O-])Nc1ccc(N2CCN(C(=O)c3cccs3)CC2)cc1	10µM*	-6%	-29%	5%	6.3µM*	-23%
Cc1ccc(NC2CCCN(C(=O)c3cccc(-c4ncc[nH]4)c3)C2)cc1C (stereo not given)	?	·	10µM*	-7%	1%	·
CCC(=O)c1ccc(OCC(=O)Nc2cc(S(=O)(=O)N3CCCCC3)ccc2OC)cc1	?	·	?	25%	11µM*	·
CCOC(=O)C1CCCN(C(=O)c2cnn3c(C(F)F)cc(-c4ccc(C)cc4)nc23)C1 (stereo not given)	4.7µM*	·	·	-13%	?	?
O=C(CCl)NCc1c(Cl)cccc1-n1cccc1	10µM*	·	12µM*	10%	?	·
Cc1ccc(C(c2sc3nc(C)nn3c2O)N2CC(C)OC(C)C2)cc1 (stereo not given)	-28%	-23%	?	1%	3%	-13%
CCC(C)C(NC(=O)c1ccccc1NC(=O)c1ccccc1)C(=O)O (stereo not given)	-6%	-10%	-6%	2%	11%	-3%
O=c1oc(-c2ccc(Br)cc2)nc2ccccc12	3%	0%	5.9µM*	-18%	14%	-7%
O=C(Nc1ccc2nc(N3CCOCC3)sc2c1)c1ccc(F)cc1	-28%	·	?	·	?	·
CCOC(=O)c1cc(-c2ccc(N3CCOCC3)cc2)nn1-c1ccc(F)cc1F	12µM*	-2%	12µM*	-20%	11µM*	-10%
